From PubChem BioAssay (NCI) come the findings set out here.

What all share (experiment): NCI-60 one-dose screen, 48 h (100 = growth as untreated, 0 = no growth, -100 = all killed)
What all share (details): 10 µM unless noted

In assay [1] the test system is SR leukemia.
Assay [2] concerns RPMI-8226 leukemia.
Assay [3] has as its system OVCAR-8 ovarian.
The test system of assay [4] is OVCAR-5 ovarian.
Assay [5] deals with OVCAR-4 ovarian.
Assay [6] relates to SK-OV-3 ovarian.
The subject of assay [7] is IGROV1 ovarian.
The subject of assay [8] is OVCAR-3 ovarian.
In assay [9] the test system is HS 578T breast.
In assay [10] the test system is NCI/ADR-RES ovarian.
Assay [11] deals with T-47D breast.
Assay [12] relates to BT-549 breast.
Assay [13] deals with MDA-MB-435 melanoma.
Assay [14] deals with SW-620 colon.
Assay [15] deals with MCF7 breast.
Assay [16] has as its system HCT-116 colon.
The subject of assay [17] is HCC-2998 colon.
Assay [18] relates to KM12 colon.
In assay [19] the test system is MDA-MB-468 breast.

The structures appear in SMILES notation. This is part of a sample that, as a whole, favours compounds with a hit. Of some 83,000 tested, about 20% had one in any assay.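 The endpoint reported here, percent growth, reads 100 for growth as untreated, 0 for no net growth and -100 for all cells dead.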 Unmarked numbers belong to inactive results. The source made the active and inactive calls. How the source made its calls: active means growth percent below 10; inactive means the rest.

Take `C/C(=N\N=C1/C(=O)Nc2ccc(Cl)cc21)c1ccc2c(c1)Nc1ccccc1S2`: the growth in assay [1] was 11.4%; in assay [2] it was 10.8%; in assay [3], -15.6% (active); in [4], 15.8%; in assay [5] it was 15.7%; in [6] it was 50.4%. Moreover, the growth in assay [7] is -8.9% (active); in [8], -66.9% (active); in [9], 9.82% (active); in assay [10], -28.3% (active); in assay [11], 11.9%; in assay [12], -32.1% (active). Also, the growth is -35.2% (active) in assay [13]; -27.8% (active) in assay [14]; -9.38% (active) in [15]; -43% (active) in assay [16]; -48.2% (active) in [17]; -79.3% (active) in assay [18]. In addition, the growth in assay [19] was 2.73% (active).

Regarding `O=C(COc1ccc2c(c1)CCCC(=O)N2)NCc1ccccc1`, the growth was 27.6% in [1]; 94.9% in [2]; 99.5% in assay [3]; 101% in [4]; 92% in assay [5]; 89.5% in assay [6]. The growth in assay [7] was 111%; in assay [8], 85.4%; in [9], 94.2%; in [10] it was 80.2%; in [11] it was 95.7%; in assay [12], 104%. Besides, the growth in assay [13] is 3.41% (active); in assay [14], 60.9%; in assay [15], 59.3%; in assay [16] it was 93.5%; in assay [17] it was 95.9%; in [18] it was 58.9%. Moreover, in [19], the growth is 28.8%.

Take `CC(C)CSc1nc(NCCc2c[nH]c3ccccc23)c(C#N)c(-c2ccc(F)cc2)n1`: the growth was 3.42% (active) in assay [1]; 31.5% in assay [2]; 59.5% in assay [3]; 101% in assay [4]; 72.8% in [5]; 57.9% in assay [6]. Also, the growth in assay [7] is 78.3%; in assay [8] it was 76.9%; in assay [9], 39.6%; in assay [10] it was 39.9%; in [11], 24.6%; in [12], 72.1%. Moreover, the growth is 59.1% in assay [13]; 38% in assay [14]; 22.5% in assay [15]; 11.3% in assay [16]; 32.5% in assay [17]; 24% in assay [18]. In assay [19], the growth is 54.3%.

On to `NS(=O)(=O)c1ccc(N=Nc2c(O)n(CC(=O)Nc3ccccc3)c3ccccc23)cc1`, for which the growth is 18.5% in assay [1]; 42.7% in assay [2]; 11.3% in assay [3]; 74.5% in assay [4]; 57.3% in assay [5]; 25.2% in assay [6]. Further, the growth in assay [7] was 38.9%; in assay [8] it was 20.8%; in [9], 52%; in assay [10], 64.3%; in assay [11], 60.8%; in assay [12], 25.5%. Besides, the growth in [13] was 9.55% (active); in [14], -17.4% (active); in assay [15], 14.9%; in [16], -45.3% (active); in assay [17], 12.9%; in assay [18], 13.9%. Also, the growth in assay [19] is 36.5%.

As for `CCN(CC)c1ccc(/C=N/Nc2nc(-c3ccc(C)cc3)cs2)c(O)c1`, the growth in assay [1] was 92.9%; in [2], 74.3%; in assay [3], 86.8%; in [4], 93.2%; in assay [5], 89.7%; in [6] it was 108%. Moreover, the growth was 96.3% in assay [7]; 92.1% in assay [8]; 108% in assay [9]; 92.5% in assay [10]; 68.7% in assay [11]; 71.9% in [12]. Moreover, the growth was 96.7% in assay [13]; 99.1% in assay [14]; 67.8% in [15]; 72.9% in [16]; 106% in assay [17]; 94.6% in assay [18]. Also, in assay [19], the growth is 66.7%.

Consider `CN(C)CCOc1ccc(C(=O)C2[C@H](c3ccc(Cl)cc3)[C@@H](c3ccccc3)NC23C(=O)Nc2ccc(Br)cc23)cc1` (stereo not given in full), for which the growth is -36.4% (active) in assay [1]; -30.8% (active) in assay [2]; -61.8% (active) in assay [3]; 36.4% in assay [4]; 33.9% in [5]; 96% in assay [6]. For the same compound, the growth is 29.1% in [7]; -4.55% (active) in assay [8]; 58.7% in [9]; 23% in assay [10]; 42% in [11]; 67% in assay [12]. Further, the growth was -66.5% (active) in [13]; -80% (active) in assay [14]; -59.8% (active) in assay [15]; -96.6% (active) in [16]; -94.4% (active) in assay [17]; -48.4% (active) in [18]. Also, the growth in assay [19] is -84.7% (active).

In the case of `CCOC(=O)COc1c(OC)c(OC)cc2oc(-c3cccc(C(=O)Nc4ccc(Cl)cc4)c3)cc(=O)c12`, the growth is 18.4% in assay [1]; 38.5% in assay [2]; 52% in assay [3]; 81.4% in [4]; 68.8% in assay [5]; 75.4% in assay [6]. Besides, the growth is 54.4% in assay [7]; 23.3% in assay [8]; 49.6% in [9]; 36.5% in [10]; 47.5% in assay [11]; 21.2% in [12]. Also, the growth was -11.8% (active) in assay [13]; 37.6% in assay [14]; 15.7% in assay [15]; 22.7% in assay [16]; 76% in assay [17]; 16.2% in assay [18]. Moreover, the growth in assay [19] was 68%.

As to `CCCCSc1nc(Nc2ccc(C(C)=O)cc2)c(C#N)c(-c2ccc(OC)cc2)n1`, the growth in assay [1] is 70.9%; in assay [2] it was 91%; in [3], 27.5%; in assay [4], 57.9%; in assay [5], -45.4% (active); in assay [6], 106%. For the same compound, the growth in assay [7] is 38.5%; in [8] it was 20.8%; in assay [9], 66.1%; in assay [10], 58.1%; in [11] it was 64.3%; in assay [12], 75.3%. Besides, the growth in assay [13] is 75.4%; in assay [14] it was 63.2%; in assay [15], 65.4%; in [16], 32.5%; in [17], 98.4%; in assay [18], 95.3%. Further, the growth in assay [19] is 67.5%.

Turning to `CCCCCCCCc1ccc(C(=O)Nc2ccc(C)cc2C(=O)O)cc1C`, the growth was 88.2% in assay [1]; 82.7% in assay [2]; 93.2% in assay [3]; 115% in [4]; 102% in assay [5]; 100% in assay [6]. The growth in assay [7] was 98.2%; in [8], 108%; in [9] it was 93.1%; in [10] it was 96.3%; in assay [11] it was 94.4%; in [12], 101%. Also, the growth in [13] is 105%; in assay [14], 97.2%; in assay [15], 93.8%; in assay [16], 84%; in assay [17], 106%; in [18], 79.7%. For the same compound, the growth in [19] is 92.8%.

Regarding `C/C(=N\N=C1/C(=O)Nc2ccccc21)c1ccc2c(c1)Nc1ccccc1S2`, the growth in [1] is 44.5%; in assay [2], 38.7%; in assay [3], 56%; in assay [4], 83.7%; in [5], 37.4%; in assay [6], 101%. Moreover, the growth in assay [7] is 45.6%; in [8], 34.9%; in assay [9], 72.1%; in assay [10], 59.4%; in [11] it was 26.8%; in assay [12], 43.9%. Further, the growth in assay [13] was -52.5% (active); in assay [14], 63.5%; in [15], 22.2%; in [16], 16.2%; in assay [17], 75.7%; in [18], 66.4%. For the same compound, the growth in assay [19] was 34.6%.

For the compound `Cn1cc(-c2nnc(N)nc2-c2c[nH]c3ccccc23)c2cccnc21`, the growth in [1] was 25.2%; in assay [2], 43.5%; in assay [3], 49.7%; in assay [4] it was 77.8%; in assay [5] it was 76.8%; in assay [6], 64.6%. For the same compound, the growth in [7] is 39.5%; in assay [8] it was 25.9%; in assay [9], 41.4%; in assay [10], 76.3%; in [11], 44.6%; in assay [12], 34.7%. Further, the growth in assay [13] is -28.9% (active); in [14] it was 16.5%; in [15], 22.5%; in [16] it was 18.2%; in assay [17], 81%; in [18], 17.2%. Moreover, the growth in [19] is 33.4%.

On to `O=C1CC(Sc2n[nH]c(-c3ccncc3)n2)C(=O)N1c1ccc(Br)cc1` (stereo not given), for which the growth is 97.4% in [1]; 94.1% in [2]; 105% in assay [3]; 105% in assay [4]; 110% in assay [5]; 108% in [6]. Also, the growth in [7] was 112%; in assay [8], 114%; in assay [9], 111%; in [10], 111%; in [11] it was 94.5%; in assay [12] it was 122%. The growth was 104% in assay [13]; 101% in assay [14]; 99.8% in [15]; 105% in assay [16]; 110% in [17]; 109% in [18]. The growth in [19] is 99.3%.

Regarding `O=C1c2c(c3c4cc(F)ccc4oc3c3[nH]c4ccc(Br)cc4c23)C(=O)N1O`, the growth is 4.45% (active) in [1]; 34.2% in assay [2]; 19.8% in assay [3]; 108% in [4]; 76.6% in assay [5]; 4.35% (active) in assay [6]. The growth was 46.3% in assay [7]; 67.2% in assay [8]; -4.24% (active) in [9]; 30.7% in [10]; 23.9% in assay [11]; 1.19% (active) in [12]. Besides, the growth is 37.1% in assay [13]; 34.9% in assay [14]; 15.6% in assay [15]; 34.5% in assay [16]; 63.5% in assay [17]; 34.5% in [18]. Besides, the growth in assay [19] is 46.4%.

In the case of `Cn1cc(-c2nc(N)nnc2-c2c[nH]c3ccc(F)cc23)c2cccnc21`, the growth in assay [1] is 17.8%; in assay [2], 44.7%; in assay [3], 50.3%; in assay [4] it was 80.2%; in assay [5] it was 70.7%; in [6], 41.3%. For the same compound, the growth is 22.3% in [7]; 60.7% in [8]; 15.1% in assay [9]; 52.1% in assay [10]; 19.4% in assay [11]; 38% in assay [12]. The growth is 49.6% in assay [13]; 46.7% in [14]; 21.2% in assay [15]; 43.2% in assay [16]; 72.8% in assay [17]; 60.9% in assay [18]. The growth in [19] was 7.74% (active).

Turning to `N/C(=N\c1nc2ccccc2s1)NC(=O)Nc1ccc(Cl)cc1Cl`, the growth was 5.8% (active) in assay [1]; -1.62% (active) in assay [2]; -79.3% (active) in [3]; -73.2% (active) in assay [4]; -87.7% (active) in [5]; -91.5% (active) in [6]. Moreover, the growth in assay [7] was -68.5% (active); in assay [8], -95.5% (active); in [9] it was -26.7% (active); in assay [10] it was -84.8% (active); in [11], -10.7% (active); in assay [12], -17.6% (active). The growth in [13] was -97.3% (active); in [14] it was -67.9% (active); in assay [15] it was -4.93% (active); in [16], -79.6% (active); in [17] it was -25.4% (active); in [18] it was -64.4% (active). In addition, in [19], the growth was -48.6% (active).
